# Data: ChEMBL document CHEMBL3988442, “University of Dundee, Small-Polar-MMV Screening Library” (2021)
# Among all 53,000 compounds or so, about 900 (1.7%) showed an effect of 50% or more. The entries come from a sample that favours strong results as a whole.
# Test system: Mycobacterium tuberculosis
# Assay: Cornell - Phenotypic assay to identify agents that inhibit growth of Mycobacterium tuberculosis
# Format: functional
# Set-up: scale not given: direction of the effect not stated beside the values
# Conditions: 10 mM as filed; unlikely as a test dose
row,SMILES,Percent Effect
1,Cc1cnn(CCCNCc2csc(COc3ccccc3)n2)c1,86.59%
2,Cc1nc(N(C)C)cc(C2(C)CCCNC2)n1 (configuration not stated),54.11%
3,COc1ccc(OCc2cc(C(=O)N3CCCCO3)n[nH]2)c(Cl)c1,106.4%
4,COc1ccc(CNC(C)c2cnn(C)c2)cc1OC1CCCC1 (configuration not stated),9.224%
5,O=C(NC[C@@H]1CCCO1)c1cccnc1N1CCCC1c1ccccc1 (some centres not stated),4.902%
6,CC1CCCCN1C(=O)COc1nc(Cc2ccc(F)cc2)no1 (configuration not stated),-36.23%
7,CCCN1CCC(c2cc(CCOc3ccc(C(F)(F)F)cc3)[nH]n2)C1 (configuration not stated),74.52%
8,CCc1ccc(CN(C)C(=O)C(c2ccccc2F)N(C)C)nc1 (configuration not stated),0.2159%
9,Cn1ncc2c(N3CCCN(C(=O)c4ccsc4)CC3)ncnc21,16.86%
10,CCN1Cc2cc(OC)ccc2N(CC(C)(C)O)CCC1=O,-17.4%
11,CCOC(=O)C1(Cc2ccccc2-c2ccccc2OC)CCNCC1.Cl,1.496%
12,CCOc1ccc(NC(C)=O)cc1S(=O)(=O)Nc1nccs1,7.151%
13,CC(=O)N1CCC(CSCc2ccco2)CC1,7.881%
14,COC(=O)CCc1c(C)nn(-c2nc(C)cc(=O)[nH]2)c1C,23.13%
15,CCn1nc(C)cc1C(=O)NCc1cc(N(C)C)nc2ccccc12,34.42%
16,O=C(Cc1csc(-c2ccoc2)n1)NCCC(=O)N1CCCCC1,-18.79%
17,OCCNc1nccc(-c2cn3nccc3nc2C2CCCCC2)n1,15.49%
18,CCN(C)S(=O)(=O)N1CCCC(c2nc(-c3ccccc3)c[nH]2)C1 (configuration not stated),-4.787%
19,CCCn1cc(-c2cc(-c3ccoc3)c(C#N)c(N)n2)c(C)n1,46%
20,Cc1cncc(C2CCN(Cc3ccsc3)CC2)n1,41.74%
21,CC(C)(C)c1cc(NC(=O)CNC2CCc3ncnn3C2)on1 (configuration not stated),-1.762%
22,O=C(c1ccncn1)N1C[C@H]2CCC[C@@]2(COCC2CCOCC2)C1,2.154%
23,CN1CCN(c2nsc(-c3ccccc3)c2C#N)CC1,72.37%
24,O=C1NCC(C(=O)Nc2ncc(Cc3ccccc3)s2)N1 (configuration not stated),-21.97%
25,COc1ccc2c(c1)C(=O)N(C)C1(CCN(CC=C(C)C)CC1)N2,0.8841%

row,SMILES,Percent Effect
1,CCN1CC(C(=O)N(C)Cc2cc3cc(F)ccc3[nH]2)CC1=O (configuration not stated),42.66%
2,Br.Cc1ccccc1OC1CCN(CC(=O)Nc2ccn(C)n2)CC1,51.43%
3,Nc1ncc(-c2ccc(C(F)(F)F)cc2)c(C2CCCNC2)n1 (configuration not stated),50.32%
4,COc1cc2nc(NCc3cc(C)on3)nc(N)c2cc1OC,-7.413%
5,CC(C)Nc1oc(-c2ccc(S(=O)(=O)N(C)C)o2)nc1C#N,-45.52%
6,Cc1cc(C)nc(N2CCC(c3noc(C)n3)CC2)n1,-1.548%
7,O=C(NCCc1cccs1)C1(N2CCCCC2)Cc2ccccc2C1,15.22%
8,COc1cccc(CC2CCCN2Cc2nccn2C)c1 (configuration not stated),13.47%
9,NCc1cnn(-c2ccccc2C(=O)NCc2ccccc2Cl)c1,-1.327%
10,CC1=C(C#N)C(=O)NC(=O)/C1=C\c1c(C)nn(-c2ccc(C)cc2)c1O,24.62%
11,O=S(=O)(c1cccnc1)N1CCCCC1CCN1CCOCC1 (configuration not stated),-15.47%
12,CC(C)c1cc(=O)[nH]c(-n2nc(C3CC3)cc2N)n1,108.3%
13,COc1ccc(Cl)cc1-c1nc(N)nc(N(C)C)n1,31.47%
14,COc1ccc(OC)c([C@@H]2N[C@H](c3nccs3)Cc3ccsc32)c1,46.52%
15,COc1nsc2nc(C3CCCN3C(C)=O)ccc12 (configuration not stated),51.54%
16,CCC(=O)N1CCC(c2cc(Nc3ncccn3)nc(C)n2)C1 (configuration not stated),-34.07%
17,FC1(F)CCN(Cc2cccnc2)CC12CCN(c1ccccn1)C2.O=C(O)C(F)(F)F.O=C(O)C(F)(F)F.O=C(O)C(F)(F)F (configuration not stated),-7.439%
18,CC1c2ncc(COCC3CC3)n2CCN1C(=O)c1ccn(C)n1 (configuration not stated),14.69%
19,Br.CCOc1ccc(N(CC(=O)c2ccccc2)C2=NCCCCC2)cc1,104.2%
20,COC(=O)C(NC(=O)C(C)C)c1cc(F)ccc1F (configuration not stated),35.55%
21,CN(C)CC(=O)N1CCC2(CCc3cc(-c4cccnc4)ccc32)CC1.O=C(O)C(F)(F)F.O=C(O)C(F)(F)F,11.92%
22,Cc1cc(NC(=O)C(C)C)n(-c2nc(C)c(C)c(=O)[nH]2)n1,105.9%
23,Cc1oc(C)c(C(=O)NS(=O)(=O)c2ccc3c(c2)OCCCO3)c1C,58.42%
24,CCNCCOc1ccc(-c2cc(N)nc3[nH]ccc23)cc1,21.99%
25,Cc1nn(C)c(N(C)C)c1CNCC(O)c1ccccc1 (configuration not stated),-2.094%

row,SMILES,Percent Effect
1,O=C(O)CC(CC(=O)NCCc1cccs1)c1cccs1 (configuration not stated),23.94%
2,Cc1cc(CN(C)C(=O)C2CC(=O)N(Cc3cccnc3)C2)on1 (configuration not stated),14.11%
3,CCCc1cnc(C)nc1N1CCC(Cn2cc(CN(C)C)nn2)CC1,18.6%
4,O=S(=O)(NCCNc1cc(-n2cccc2)ncn1)c1cccs1,51.47%
5,CCN(CC)c1ccc(NS(=O)(=O)c2cccnc2)cn1,24.54%
6,Cc1c[nH]c(CN(C)C(=O)[C@]23CNC[C@H]2CNC3)n1,-19.02%
7,CCc1oc(C(=O)N(C)Cc2ccncc2)cc1CN(CC)CC,3.07%
8,O=C(c1cncs1)N1CCCC1c1ccn[nH]1 (configuration not stated),104.4%
9,Cn1cc(N2CCCC(SCc3nc(C4CC4)no3)C2=O)cn1 (configuration not stated),-5.692%
10,O=C(c1ccno1)N1CCn2cc(CN3CCCCC3)nc2C1,6.548%
11,CCN(Cc1ccncc1)CC1(O)CCN(C(=O)c2cnn(C)c2)C1 (configuration not stated),-5.524%
12,Cn1cccc1C(O)CNC(=O)c1cccc(Cl)c1 (configuration not stated),49.37%
13,Cc1nn(C)c(N(C)C)c1CNC1CCCCNC1=O (configuration not stated),63.11%
14,Cc1cnn(CC2CN(CCc3cccs3)CCO2)c1 (configuration not stated),13.16%
15,Cc1nc(N2CCCC2)nc2c1CCN(Cc1ccoc1)CC2.O=C(O)C(F)(F)F,56.27%
16,Cn1ncc2c(NCCn3cccc3)nc(C3CCCC3)nc21,23.68%
17,Cc1ccc(C(=O)N2CC(Oc3ccccc3C)C2)s1,67.58%
18,CS(=O)(=O)N[C@@H]1CN(C(=O)c2ccccn2)[C@@H]2CCCO[C@@H]21.O=C(O)C(F)(F)F,24.81%
19,COCc1nc(CNc2cccc(-c3csc(C)n3)c2)cs1,38.18%
20,COCC(=O)N1CCCC(c2nc(N)ncc2-c2cccc(F)c2)C1 (configuration not stated),3.898%
21,Cc1occc1-c1nc(NC2CCCC2)ncc1-c1ccccn1,85.8%
22,CCn1nc(NC(=O)Cn2ccc(C(C)=O)n2)c2ccccc21,6.087%
23,COc1ccccc1OC1CCN(c2nccc(N)n2)CC1,-15.16%
24,NC(=O)C1(CCCc2ccccn2)CCCN(Cc2ncc[nH]2)C1 (configuration not stated),-6.495%
25,O=C(c1cc(COc2ccc3c(c2)OCO3)[nH]n1)N1CC=CC1CO (configuration not stated),46.2%

row,SMILES,Percent Effect
1,CCOC(=O)C1CCN(C(=O)c2cc(F)ccc2-n2cnnn2)CC1,-0.0971%
2,CNc1nc2c(s1)C(c1ccccc1F)CC(=O)N2 (configuration not stated),-4.667%
3,CCCOC1CCCN(Cc2nc(-c3ccc(F)cc3F)oc2C)C1 (configuration not stated),18.51%
4,Cc1cnc(CN(C)C2CCN(Cc3sc(C)nc3C)C2)o1 (configuration not stated),-24.44%
5,CSCC[C@H](NC(C)=O)c1nc(Cc2ccccc2)n[nH]1,-11.93%
6,Cc1nc(C2CCN(C(=O)c3ccn(C)n3)CC2)c2sccn12,-12.4%
7,CCc1ncnc(N2CCOCC2C2CC2)c1F (configuration not stated),0.2478%
8,Cc1nnc(N2CC[C@H]3C[C@@H](C(=O)NC4CCCC4)O[C@H]3C2)s1.O=C(O)C(F)(F)F,-17.08%
9,CN1CCCN(C(=O)c2cnsn2)c2cc(Cl)ccc21,23.17%
10,O=C(CCc1cccc(F)c1F)N1CCCC(n2cncn2)C1 (configuration not stated),5.232%
11,CCCS(=O)(=O)N1CCN(c2ccnc(N3CCCC3)n2)CC1,-0.1963%
12,Cc1cc(C)c2cc(CNCc3ccc(C)o3)c3nn(C)c(=O)n3c2c1,-2.639%
13,Cn1c(CCN2CCN(CCc3ccccc3)CC2)nc2ccccc21,76.94%
14,Cc1cnn(CCNCc2ccc(OCc3cccnc3)cc2)c1,-17.94%
15,CCc1sc(-c2nnc(CNC(C)Cn3cc(C)cn3)o2)cc1C (configuration not stated),15.55%
16,CC(C)CC(=O)N1Cc2ccccc2CC1C(=O)Nc1nncs1 (configuration not stated),29.19%
17,CC1CCN(c2ncc(-c3ccccc3F)c(-c3nccn3C)n2)CC1,-10.24%
18,Cc1noc(C)c1-c1ccc(C2CCCN2C(=O)c2cnn(C)c2)nc1 (configuration not stated),1.498%
19,CCOC1COC2(CCN(c3ccccn3)CC2)C1.O=C(O)C(F)(F)F (configuration not stated),3.904%
20,Cc1cc(C)n(CCCNC(=O)C(C)NC(=O)c2ccccc2Cl)n1 (configuration not stated),-13.3%
21,O=S(=O)(NCCCn1cncn1)c1ccc2c(c1)CCC2,-2.394%
22,Cc1ccc(CC2CCCN2CC(=O)NCc2cccnc2)cc1 (configuration not stated),13.39%
